Inhibition data for 23 molecules are collected here from PubChem BioAssay.

Molecules are shown by their SMILES. Values without a mark were called inactive. How the calls were made is not given here.

A word on the inhibition: it is the change of the read-out against control, counted positive when it falls.

The target in this assay is Pantothenate synthetase (Mycobacterium tuberculosis (strain ATCC 25618 / H37Rv)) (UniProt P9WIL5). As to the kind of experiment: Recombinant Mtb pantothenate synthetase (PanC) inhibitors, coupled enzyme, confirmatory (AID 375).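 Further: 0% = full reaction with vehicle and 100% = no enzyme background.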 As to conditions: coupled enzyme assay; at 10 µM, active compounds read high.
Pantothenate synthetase (Mycobacterium tuberculosis (strain ATCC 25618 / H37Rv)), sequence (P9WIL5 whole entry, looked up): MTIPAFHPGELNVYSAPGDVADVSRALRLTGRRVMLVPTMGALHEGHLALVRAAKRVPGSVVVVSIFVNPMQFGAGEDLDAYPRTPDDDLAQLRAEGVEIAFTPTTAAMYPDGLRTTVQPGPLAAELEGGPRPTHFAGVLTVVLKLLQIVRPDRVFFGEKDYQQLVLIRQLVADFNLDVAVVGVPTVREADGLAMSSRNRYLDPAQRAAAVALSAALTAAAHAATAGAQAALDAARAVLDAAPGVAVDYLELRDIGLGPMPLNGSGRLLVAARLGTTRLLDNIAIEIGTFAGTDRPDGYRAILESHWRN
For `CCOc1cc(C(=O)Nc2c3c(nn2C(C)(C)C)CS(=O)C3)cc(OCC)c1OCC` (stereo not drawn), the inhibition is 4%.
As for `COCC(=O)n1nc(NCc2ccc(OC)cc2)nc1NCc1ccc(OC)cc1`, the figure is 0%; as for `CCn1c2ccccc2c2cc(Nc3cc(C)nc4ncnn34)ccc21`, 0%.
As for `CC(C)Cn1c2c(c(O)c(C(=O)Nc3ncccc3O)c1=O)CCCC2`, the figure is 0%; as for `Cc1cc(C)c2c(N)c(C(=O)N3CCN(c4ncccn4)CC3)sc2n1`, 3%.
Turning to `Cc1cc2c(s1)c1cnn(CC(=O)NCCc3ccccc3)c(=O)c1n2C`, the inhibition was 0%.
As for `Cn1c(=N)c(S(=O)(=O)c2ccc(Cl)cc2)cc2c(=O)n3ccccc3nc21`, the figure is 0%; as for `CCN1C(=O)C2(C(C#N)=C(N)Oc3n[nH]c(C(C)C)c32)c2ccccc21` (stereo not drawn), 1%; as for `CC(C)CNC(=O)C1CC(=O)OC12CCCCC2` (stereo not drawn), 5%.
For the molecule `C=CCN(CC=C)C(=O)CN1C(=O)c2ccccc2C1=O`, the inhibition was 0%.
In the case of `Cc1nc2ccccc2c2oc(C(=O)NCCCN3CCCC3=O)cc12`, the inhibition is 7%.
Turning to `CC(C)(CSc1nncn1N)NS(=O)(=O)c1ccc(Cl)cc1`, the inhibition was 0%.
For `CCOC(=O)c1oc2ccccc2c1NC(=O)c1cccc(OC)c1OC`, the inhibition is 0%.
On to `CCOc1ccc(-c2nnn(CC(=O)N3CCN(c4ccc(F)cc4)CC3)n2)cc1OCC`, for which the inhibition is 0%.
For the molecule `NC(=O)c1sc2nc3c(c(-c4ccco4)c2c1N)CCC3`, the inhibition is 0%.
Next, `COCCn1c(N)c(C(=O)Nc2sc3c(c2C(=O)OC)CCCC3)c2nc3ccccc3nc21`: 1%.
As for `Cc1ccc(S(=O)(=O)N(CC(=O)NCc2ccco2)Cc2ccccc2F)cc1`, the figure is 0%; as for `O=C(Nc1ccccc1)c1ccc(NCC2CCCO2)c(S(=O)(=O)N2CCOCC2)c1` (stereo not drawn), 0%.
As for `Clc1ccc2nc(N3CCCCC3)[nH]c2c1`, the inhibition was 3%.
Next, `Cn1c(=O)c2c(nc(SCCCC#N)n2Cc2ccccc2F)n(C)c1=O`: 0%.
In the case of `c1nc(NCC2(N3CCOCC3)CCCCC2)c2ccsc2n1`, the inhibition is 0%.
As for `COCCCNC(=O)CCn1c(=O)c2ccccc2n(CC(=O)Nc2ccc(C)cc2C)c1=O`, the figure is 0%; as for `CCOC(=O)c1c(NC(=O)COC(=O)c2c(C)noc2C)sc2c1CCC2`, 1%.
